D1 antag: Antagonist of Human D 1 Dopamine Receptor: qHTS. HEK293 TREx D1 cells, calcium flux, dopamine EC80; active compounds read low. activity change, negative = inhibition, % at 10 µM. AID 504652, 2011. 360,000 compounds, 3.2% hits. D(1A) dopamine receptor (Homo sapiens), P21728; in the data active = activity change below about -30%
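Cells carrying a force-coupled, tetracycline-inducible human D1 receptor report calcium flux. Each well gets a 10 s baseline, compound with 180 s monitoring, then an EC80 dopamine stimulus with a second 180 s kinetic read.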
D1 ag: Allosteric Agonists of the Human D1 Dopamine Receptor: qHTS | HEK293 T-REx D1 cells, calcium flux, agonist mode | activation, % at 2 µM | 360,000 compounds, 1% hits
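Inducible HEK293 T-REx D1 cells, force-coupled to calcium signalling, were plated at 4000 cells/well with tetracycline and held overnight at 30 C. After no-wash calcium dye loading, compound-evoked calcium rise over 180 s flagged agonists.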
TRHR PAM: qHTS for Small Molecule Agonists and Allosteric Enhancers of Human TRH Receptor: Primary Screen for Enhancers. 360,000 compounds, 0.66% hits. enhancement, % at 2 µM. Thyrotropin-releasing hormone receptor (Homo sapiens), P34981. TRHR cells, fluo-8 calcium fluorescence, EC20 TRH enhancement. AID 493056, 2011; in the data active = enhancement above about 30%
Target sequence (P34981 whole entry, looked up): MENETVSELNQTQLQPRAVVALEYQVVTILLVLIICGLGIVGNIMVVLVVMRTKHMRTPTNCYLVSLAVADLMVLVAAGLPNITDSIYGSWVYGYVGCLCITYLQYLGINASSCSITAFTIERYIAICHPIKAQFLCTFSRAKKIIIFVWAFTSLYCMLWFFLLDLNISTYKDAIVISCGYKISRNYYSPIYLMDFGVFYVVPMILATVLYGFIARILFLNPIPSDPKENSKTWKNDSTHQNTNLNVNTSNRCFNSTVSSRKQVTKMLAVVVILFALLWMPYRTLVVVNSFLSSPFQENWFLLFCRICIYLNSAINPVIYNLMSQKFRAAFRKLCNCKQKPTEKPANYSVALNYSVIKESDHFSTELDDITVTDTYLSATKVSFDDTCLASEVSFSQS
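Enhancer read-out: after compound pinning and an initial kinetic agonist-mode read, an EC20 of TRH (10 nM final) was injected and fluo-8 calcium signal (Ex 480/Em 530) followed at 1 s/cycle for 100 cycles in TRHR-expressing cells.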
TRHR ag: qHTS for Small Molecule Agonists and Allosteric Enhancers of Human TRH Receptor: Primary Screen for Agonists; Thyrotropin-releasing hormone receptor (Homo sapiens), P34981; TRHR cells, calcium flux fluo-8, FDSS agonist mode; activation, % at 2 µM; 360,000 compounds, 0.18% hits; AID 493084, 2011
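Steps: seed TRHR cells overnight; add fluo-8 no-wash Ca dye, RT 30 min–1.5 h; record 10 s baseline; pin-transfer compounds; monitor fluorescence 1 cycle/s for the agonist window. Calcium increases flag candidate agonists.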
GRP78 ERSR act: qHTS for Inducers of the Endoplasmic Reticulum Stress Response (ERSR) in Human Glioma: qHTS | U87-MG GRP78 promoter luciferase reporter, 16 h | AID 602332, 2012 | Potency, µM, usual class: activators | 420,000 compounds, 0.02% hits; active = well fitted activation curve with a large enough effect; also: series mostly up to about 76 µM; nearly all actives have a fitted effect of over 35% in size
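ERSR induction read as luciferase luminescence (Bright-Glo, 10 min at room temperature) in stably transfected human U87-MG glioma cells exposed to compounds for 16 h, using GRP78 as sensor.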
D1 potentiator: Potentiators of Human D1 Dopamine Receptor: qHTS | HEK293 TREx D1 cells, calcium flux, dopamine EC20 potentiation | potentiation, % at 10 µM | 360,000 compounds, 0.036% hits; in the data active = potentiation above about 30%
Numbers stand for hits; – = inactive; · = not tested or not shown. Only some compounds are listed: those with a hit (about 4% of all), similar ones and a draw of the others. Rule as the data show it, unless noted: active = activation above about 30%; inactive = the rest.

SMILES | D1 antag | D1 ag | TRHR PAM | TRHR ag | GRP78 ERSR act | D1 potentiator
CCc1ccc(NC(=O)Cn2c(=O)c3cc(Cl)ccc3n3nncc23)cc1 | – | – | – | – | – | –
O=C(COc1ccccc1-c1nc(-c2ccccc2)no1)Nc1ccccc1[N+](=O)[O-] | – | – | 40.9 | – | – | –
Cc1cc(C)c(S(=O)(=O)c2ccc(C(C)(C)C)cc2)c(Cl)n1 | – | 34 | – | – | – | –
O=C1C2=CC[C@H]3C(=O)N(C[C@@H]4CCCO4)C(=O)[C@@H]3[C@@H]2[C@H](O)[C@@H]2O[C@H]12 | · | · | · | · | – | ·
O=C1CC(c2ccccc2F)C2=C(COC2=O)N1 (configuration not stated) | – | – | – | – | – | –
Cc1ccc(S(=O)(=O)c2c(Nc3cc(F)ccc3F)sc(C(=O)c3ccc(F)cc3)c2N)cc1 | -69 | 57 | – | – | – | –
Cc1c(C(=O)NCc2ccc(Cl)cc2)sc2nc3n(c(=O)c12)CCCC3 | – | – | – | – | · | –
Cc1cc(C(N)=O)c2cc(Br)ccc2n1 | – | – | – | – | – | –
COC(=O)NC1c2ccccc2Oc2ccccc21 | – | 74.6 | – | – | – | –
CCN(Cc1ccccc1)C(=O)c1ccc(C(=O)N(CC)Cc2ccccc2)cc1 | -62 | – | – | – | – | –
Clc1ccc(OCCCn2cncn2)cc1Cl | – | 56 | – | – | – | –
C/C=C/c1ccc(OCC(O)CNCCc2ccc(OC)cc2)c(OC)c1 (configuration not stated) | – | – | – | – | – | –
CCC(C)c1ccccc1OCCn1ccnc1 (configuration not stated) | -34 | – | – | – | – | –
Cc1ccc(Nc2cc(C)nc(NCc3ccccc3)n2)cc1 | – | 53.4 | 32.2 | – | – | –
Cc1ccc(C(=O)C(C)OC(=O)CCN=C2NS(=O)(=O)c3ccccc32)cc1 (configuration not stated) | -39 | – | – | – | – | –
CCCC1=NN2C(=N)/C(=C\c3ccc(OCCOc4ccc(NC(C)=O)cc4)c(OC)c3)C(=O)N=C2S1 | – | – | 30.6 | – | – | –
COc1cc(OC)cc(C(=O)NNC(=O)c2ccc(-n3cncn3)c([N+](=O)[O-])c2)c1 | – | – | – | – | – | –
CCOc1ccc(NS(=O)(=O)c2ccc(NC(=S)NC(=O)C(C)C)cc2)cc1 | – | 31.9 | – | – | – | –
CCn1ncc(S(=O)(=O)N2CCN(c3cccc(OC)c3)CC2)c1C | -35.4 | – | – | – | – | –
CCOc1ccc(Cn2c(CNS(=O)(=O)c3ccc([N+](=O)[O-])cc3)nc3cccnc32)cc1 | – | – | – | – | – | –
Cc1cnc(SCc2ccccn2)nc1C1CCCN(C(=O)c2noc3c2CCCC3)C1 (configuration not stated) | · | · | · | · | – | ·
O=C(CSCCc1ccccn1)Nc1ccccn1 | – | – | – | – | – | –
CCN(CC)C1CCN(C(=O)c2cnn(-c3nccc(-c4ccco4)n3)c2C(C)C)C1 (configuration not stated) | · | · | · | · | – | ·
N#Cc1nc(-c2ccc(OCc3ccccc3)cc2)oc1NCc1ccco1 | – | – | – | – | – | –
CCOC(=O)CSc1n[nH]c(-c2cccnc2)n1 | · | · | · | · | – | ·
COc1ccc(N(Cc2cccs2)C(=O)c2ccccc2C)cc1 | -36 | – | – | – | – | –
COc1ccc(N(CC(=O)N/N=C/c2cccnc2)S(=O)(=O)c2ccccc2)c(OC)c1 | – | – | – | – | – | –
CCC(C)NC(=O)Cn1nc(C(F)(F)F)c2c1CCCC2 (configuration not stated) | -38 | – | – | – | – | –
C[C@H]1c2cccc(O)c2C(O)=C2C(=O)[C@]3(O)C(O)=C(C(N)=O)C(=O)[C@@H](N(C)C)[C@@H]3[C@@H](O)[C@@H]21 | -83 | – | – | – | – | –
COc1ccc(C(CC(=O)N2CCOCC2)c2c(OC)cc(OC)c3c(-c4ccccc4)cc(=O)oc23)cc1 (configuration not stated) | -41 | – | – | – | – | –

Compound activity from PubChem BioAssay.
